Screening data deposited in PubChem by The Scripps Research Institute Molecular Screening Center.
CHRM1 agonist – human M1 muscarinic receptor agonism. activation, % at 3 µM. 0.33% of 360,000 active. CHO-K1 hM1, Fluo-8 calcium fluorescence, agonist mode; 0% DMSO, 100% acetylcholine EC100;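 active means activation above the run's mean compound activation plus 3 SD, cut at about 16% in these data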;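 further: peak over basal fluorescence ratio within a 140 s kinetic read after compound addition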
Target sequence (P11229 whole entry, looked up): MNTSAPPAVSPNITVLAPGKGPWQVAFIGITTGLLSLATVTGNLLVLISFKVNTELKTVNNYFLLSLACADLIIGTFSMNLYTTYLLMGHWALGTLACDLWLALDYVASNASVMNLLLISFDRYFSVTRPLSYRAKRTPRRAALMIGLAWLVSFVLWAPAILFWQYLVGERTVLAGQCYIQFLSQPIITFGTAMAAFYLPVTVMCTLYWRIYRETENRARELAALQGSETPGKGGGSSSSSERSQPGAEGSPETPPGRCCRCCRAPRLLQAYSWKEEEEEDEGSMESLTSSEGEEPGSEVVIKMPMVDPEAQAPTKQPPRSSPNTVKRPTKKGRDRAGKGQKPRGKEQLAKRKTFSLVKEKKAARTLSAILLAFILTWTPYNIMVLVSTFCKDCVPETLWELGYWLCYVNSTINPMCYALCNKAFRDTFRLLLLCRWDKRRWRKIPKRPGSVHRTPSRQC
CHO-K1 Ca PAM – nonselective activator or artifact in parental CHO-K1 calcium assay; ATP EC20, Fluo-8 calcium fluorescence; 0% at ATP EC20, 100% at ATP max; 0.02% of 360,000 active; activation, % at 3 µM;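 active means activation above the run cutoff, the mean activation of all test compounds plus 3 SD, cut at about 40% in these data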;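 further: peak over basal fluorescence ratio in a 140 s read after ATP addition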
CHO-K1 Ca antag – nonselective inhibitor or artifact in parental CHO-K1 cells. ATP-induced calcium, Fluo-8 fluorescence. inhibition, % at 3 µM. 0.6% of 360,000 active. AID 602250;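 active means inhibition above a per-plate cutoff, the plate's mean sample inhibition plus 3 SD, cut at about 24% in these data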
CHRM1 PAM – positive allosteric modulators of human M1 muscarinic receptor | AID 588819 | P11229 | CHO-K1 hM1, Fluo-8 calcium fluorescence, ACh EC20; 0% = ACh EC20, 100% = maximal ACh | 0.088% of 360,000 active | activation, % at 3 µM; in the data active means activation above about 19%, passing the limit was not always enough
CHO-K1 Ca ag – M1 agonist counterscreen hit in parental CHO-K1 cells; Fluo-8 calcium fluorescence; scaled to maximal ATP response, vehicle zero; activation, % at 3 µM; 0.48% of 360,000 active; AID 602248; in the data active means activation above about 15%;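 further: untransfected CHO-K1 host cells lacking M1 receptor as counterscreen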
M1 antag – human CHRM1 antagonism; P11229; CHO-K1 hM1, Fluo-8 calcium fluorescence, ACh EC80 antagonist; inhibition, % at 3 µM; 1.3% of 360,000 active;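 active means percent inhibition above its own plate's cutoff, namely the mean of that plate's compound wells plus 3 SD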;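 further: peak over basal fluorescence ratio during 140 s after agonist addition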
Of the large screens only hits and unclear results are named; the others gave an inactive call. In the library only some 2.3% were active in any assay of this set; here they are far more common.

S=C(NCCNC(=S)Nc1ccccc1Cl)Nc1ccccc1Cl	CHO-K1 Ca ag 16
CCC1Oc2ccccc2N(CC(=O)NCCCN2CCOCC2)C1=O (stereo unspecified)	CHO-K1 Ca antag 27
CC1CC(C)CN(C(=O)C2CCC(CNS(=O)(=O)c3ccccc3)CC2)C1 (stereo unspecified)	none
OCCN(CC#CC(O)(c1ccccc1)c1ccccc1)CCO	none
CN(C)C1(CNC(=S)Nc2ccccc2C(F)(F)F)CCCCC1	CHRM1 agonist 50
O=C(Nc1cc(Cl)ccc1N1CCCC1)C1=COCCO1	none
Cn1cc(CNCc2cnc3ccccn23)c(-c2ccc(Oc3ccccc3)cc2)n1	none
CC1(C(=O)NS(=O)(=O)c2ccccc2)CCN1C(=O)c1ccc(C2CCCCC2)cc1 (stereo unspecified)	none
O=C1[C@H]2[C@@H](c3ccc(Cl)cc3)N3C(=O)N(c4cccc(Br)c4)C(=O)[C@@]3(Cc3ccc(Cl)cc3)[C@H]2C(=O)N1C1CCCCC1	none
Cc1nc2nc(SCC(=O)N3CCOCC3)nn2c(C)c1Cc1c(F)cccc1Cl	none
c1ccc(CC2CCCNC2)cc1 (stereo unspecified)	CHRM1 agonist 22
CC1(C)CC(=O)C(CSC(=O)c2ccccc2)C(=O)C1	none
NC(=O)c1ccsc1NC(=O)COC(=O)Cc1ccccc1[N+](=O)[O-]	CHO-K1 Ca antag 31
Cc1cc(C(=O)COc2ccc(F)cc2Br)c(C)n1C1CC1	none
CCOC(=O)CN(C)C(=O)C1CCCN1C(=O)OC(C)(C)C (stereo unspecified)	none
C=CCn1c(SCC(=O)NCc2ccco2)nc2ccccc2c1=O	M1 antag 100
CN(CC1CCCN(CCc2ccc(Cl)cc2)C1)C(=O)c1ccoc1 (stereo unspecified)	none
O=C(Cn1nnc2ccccc2c1=O)NCC1CCC(C(=O)O)CC1 (stereo unspecified)	CHO-K1 Ca ag 18
N#Cc1ccccc1S(=O)(=O)N1CCN(C(=O)CN2C(=O)NC3(CCCC3)C2=O)CC1	none
Cc1ccc2c(c1)C(=O)C(=O)N2Cc1ccc(C(F)(F)F)cc1	CHRM1 agonist 22.9
CCN1CCN(CCn2c(=S)[nH]c3ccccc3c2=O)CC1	M1 antag 86
O=C1COc2ccc(C(=O)CSc3nnc(NCc4ccccc4)s3)cc2N1	CHO-K1 Ca ag 17.0
CCOc1ccc(-c2c(C(=O)N/N=C/c3ccc(O)cc3)nnn2-c2nonc2N)cc1	none
O=C(COC(=O)c1ccccc1C(=O)OCC(=O)NCCc1c[nH]c2ccccc12)NCCc1c[nH]c2ccccc12	M1 antag 34.1
COc1cc2[nH]c3c(N4CCN(c5ccc(Cl)cc5)CC4)ncnc3c2cc1OC	none
Cc1c(C(C)C[C@H](C)O)oc(=O)c2c1Oc1c(C)c(C(C)C[C@H](C)O)oc(=O)c1C2 (stereo partly specified)	none
O=C(C[N+]1(CC#Cc2ccccc2)CCCCC1)c1ccc(Cl)cc1	M1 antag 52
C1=CN2CCC1C(c1ccccc1)C2 (stereo unspecified)	CHRM1 agonist 49.5, M1 antag 73.1
CC1(Cc2ccc(Cl)c(Cl)c2)C(=O)Nc2c(Cl)ccc(Cl)c21 (stereo unspecified)	none
Cc1cccnc1CN1CCN(Cc2nc(C(c3ccccc3)c3ccccc3)no2)CC1	M1 antag 71.1
CCOC(=O)c1c(C)[nH]c(C)c1S(=O)(=O)NC(C)Cc1ccco1 (stereo unspecified)	none
CCN(C(=O)COC(=O)c1cncc(Br)c1)C1CCS(=O)(=O)C1 (stereo unspecified)	none
CC(C)(C)OC(=O)NCc1ccc(CNC(=O)c2nc[nH]c2C(=O)NCc2ccc(CNC(=O)OC(C)(C)C)cc2)cc1	CHO-K1 Ca antag 29.1
C(=C\c1ccco1)/C1=NN(c2ccccc2)C(c2ccco2)C1 (stereo unspecified)	none
CC(=O)c1cc(Cl)ccc1OCc1cccc(S(=O)(=O)N2CCOCC2)c1	CHO-K1 Ca ag 16, M1 antag 31
C#CCOCCOCCOCCNc1nc(N2CCOCC2)nc(N2CCN(C(=O)CCCCCCCCCCNC(=O)[C@@H](CCC(=O)O)n3cc(CCCCCN)nn3)CC2)n1	none
CCOc1ccc2oc(C(=O)NCC3CCCO3)c(C)c2c1 (stereo unspecified)	M1 antag 25.1
CS/C(=N\N(C)C(N)=O)c1ccccc1	CHO-K1 Ca ag 15
Nc1c2c(nc3sc4c(c13)CCCCC4)CCCCC2	M1 antag 51
O=C(Nc1cccc(Cl)c1N1CCCC1)c1ccc([N+](=O)[O-])o1	none
O=C(NC1CCCCC1)c1[nH]c(C(F)(F)F)nc1-c1ccccc1	none
O=C(c1ccccc1)N1CCN=C1c1ccccc1	none
CC1=[N+](C)N(c2ccccc2)C(=O)C1N=C/C=C/c1ccccc1 (stereo unspecified)	M1 antag 99
Cc1cccc2sc(NC(=O)C3c4ccccc4Oc4ccccc43)nc12	none
CCOc1cccc(OCCCCN2CCCCC2)c1	M1 antag 19
COc1ccc(-c2ccc(CN3C(C)C(=O)N(Cc4cn(CC5CCCCC5)nn4)CCS3(=O)=O)cc2)cc1 (stereo unspecified)	CHO-K1 Ca antag 25.5
CCOC(=O)C1CCCN(c2cc(C)nc3cc(-c4ccc(F)cc4)nn23)C1 (stereo unspecified)	CHRM1 agonist 46
CCCCc1ccc(NC(=O)CSc2nc(=O)n(CCN(C)C)c3c2CCC3)cc1	none
Cc1cccc(NC(=O)CN2C(=O)c3ccccc3S2(=O)=O)n1	none
Cc1ccc(S(=O)(=O)N(C)C)cc1NC(=O)COc1ccccc1C(=O)Nc1ccccc1	none
Cc1sc2ncnc(NCC(c3ccco3)N3CCCC3)c2c1C (stereo unspecified)	M1 antag 91
CN1CCN(C(=O)/C(=C/c2ccc(F)cc2)c2ccsc2)CC1	M1 antag 98
CCc1noc(C)c1C(=O)NNC(=O)COc1ccccc1C	none
O=C(NC1CCCC1)C1c2ccccc2OCC(=O)N1C1CC1 (stereo unspecified)	none (no result: CHRM1 agonist, CHRM1 PAM, M1 antag)
COc1ccc(C(NC(=O)C2CCN(CCOc3ccc(Cl)cc3Cl)CC2)c2cccs2)cc1 (stereo unspecified)	none
OCCN1CCN(CCCN2c3ccccc3CCc3ccccc32)CC1	none
O=C(c1cc(C2CC2)nn1-c1ccccc1)N1CCN(S(=O)(=O)c2ccc(F)cc2)CC1	none
Cc1ccc(-n2sc3cc(F)ccc3c2=O)c(C)c1	CHRM1 agonist 17.5
COc1cccc2cc(C(=O)Nc3ccc(S(=O)(=O)NCC4CCCO4)cc3)c(=O)oc12 (stereo unspecified)	none
Cc1cc(Cl)ccc1OCC(O)CNCCc1ccc(S(N)(=O)=O)cc1 (stereo unspecified)	M1 antag 43.1
CC(=O)c1cc2cccc(OC3(C)CCN(Cc4ccc(-c5ccccn5)cc4)C3)c2o1 (stereo unspecified)	M1 antag 35
